Results from PubChem BioAssay AID448 (National Center for Advancing Translational Sciences (NCATS), 2006).
Among all 65,000 compounds or so, about 45 (0.07%) were called active. Not all results are given here. Values without a mark were called inactive. The call rests on the fitted dose curve.

These compounds were tested on Schistosoma mansoni peroxiredoxin 2 (Prx2) (assay: Schistosoma Mansoni Peroxiredoxins (Prx2)). Details: S. mansoni Prx2 activity coupled to TGR/GSH (TGR is thioredoxin glutathione reductase), NADPH fluorescence loss, qHTS.
Description: NIH Molecular Libraries Screening Centers Network [MLSCN]
NIH Chemical Genomics Center [NCGC]
David Williams [Illinois State University]
Schistosoma mansoni, a causative agent of schistosomiasis, resides in the bloodstream of their host up to 30 years without being eliminated by the host immune attack. One proposed survival mechanism is the production of an antioxidant "firewall" that neutralizes the oxidative assault of the host's immune attack. Schistosoma mansoni peroxiredoxins (Prx) are important parasite antioxidant proteins that play a crucial role in redox balance mechanisms. […] First, the proteins are essential for the parasite survival. […] Third, the protein(s) is amenable for study at the molecular level and can be produced in bacteria in large quantities, in soluble and active form. Inhibition of Prx activity was screened in a coupled-enzyme format with reducing equivalents being transferred from NADPH to […] intermediate via thioredoxin/glutathione reductase (TGR)-catalyzed reaction, then from thioredoxin to hydrogen peroxide via Prx-catalyzed electron transfer. A decrease in the fluorescence intensity of NADPH was used to measure the enzyme activity. Purified S. mansoni TGR and Prx were provided by Professor David L. Williams, Illinois State University.
NCGC Assay Protocol Summary:
100 mM phosphate buffer, pH 7.4, 10 mM EDTA, 0.01% Tween-20.
100 uM NADPH/25 nM TGR/700 uM GSH/50 nM Prx2 mixture in columns 1, 2, 5-48. Titration of control potassium antimonyl tartrate (PAT, from 1 mM, then 1:5) pin-transferred to lower half of column 2. Column 1 and upper half of column 2 are neutral (100% activity).
Three uL of reagents were dispensed to 1536-well Greiner black plates. Compounds and controls (20 nL) were transferred via Kalypsys PinTool. The plates were incubated for 15 min at room temperature, and then a 1 uL aliquot of 400 uM NADPH/700 uM GSH was added, immediately followed by a 1uL aliquot of 2.5 mM H2O2 (to start the reaction). The plate was transferred to ViewLux (Perkin-Elmer) High-throughput CCD imager where kinetic measurements (every 30 sec, for a total of 8 min) of NADPH fluorescence were taken using 365 nm excitation/450 nm emission filter set. During dispense, enzyme-containing reagent bottles were kept submerged into 4 deg C water bath to minimize degradation.
Keywords: NIH Roadmap, MLSCN, MLI, MLSMR, David Williams, Peroxyredoxin, Schistosoma mansoni, prx2, prx, , qHTS, NCGC
Potency means the concentration at half of the fitted maximal effect.

Structure (SMILES) | Potency [µM]
Oc1ccc2ccccc2c1C=NCc1c(O)ccc2ccccc12 | > 57
CC(C)(O)[C@H]1[C@H]2OC(=O)[C@@H]1[C@]1(O)C[C@H]3O[C@]34C(=O)O[C@H]2[C@]14C | > 25.6
CC(C)[C@H](CO)Nc1nc(Nc2cc(N)cc(Cl)c2)c2ncn(C(C)C)c2n1 | > 57
O=c1[nH]c(=O)n([C@H]2C[C@H](O)[C@H](CO)O2)cc1Br | > 57
COc1cccc(Cn2c(=O)c(CCc3ccccc3)nc3cnc(N(C)C)nc32)c1 | > 11.4
COc1ccccc1CNc1ncncc1-c1cccnc1 | > 57
COc1ccc(NC(=O)N2CC3(CCN(C(C)=O)CC3)C2)cc1 | > 57
Cc1ccccc1-c1nc(N(C)Cc2ccco2)c2ccccc2n1 | > 57
O=C(c1cc(C(F)(F)F)cc(C(F)(F)F)c1)N1CCC2(CCCN(Cc3ccncc3)C2)CC1 | > 57
C[C@H](CCC(=O)NCC(=O)O)[C@H]1CC[C@H]2[C@H]3[C@@H](C[C@@H](O)[C@]12C)[C@]1(C)CC[C@H](O)C[C@@H]1C[C@@H]3O | > 57
Cc1nc2cnc(Nc3ccccc3)nc2n(C[C@H]2CCCO2)c1=O | > 57
CC[N+](C)(CC)CCC[n+]1c(-c2ccccc2)c2cc(N)ccc2c2ccc(N)cc21 | > 57
NCC[Se][Se]CCN | > 57
CCCC[C@H]1C(=O)N(c2ccccc2)N(c2ccc(O)cc2)C1=O | > 57
FC(F)(F)c1ccccc1-c1cc(NCc2ccccc2)ncn1 | > 57
O=C(Nc1cccc(F)c1)N1CC2(CCN(C(=O)c3cnccn3)CC2)C1 | > 57
COCCn1c(=O)c(CCc2ccccc2)nc2cncnc21 | > 57
O=C(c1cnccn1)N1CCC2(CCCN(Cc3ccccc3)C2)CC1 | > 57
COc1ccc(-c2nc3cnc(Oc4ccccc4)nc3n(Cc3cccs3)c2=O)cc1 | > 57
COCCn1c(=O)c(-c2cccs2)nc2cncnc21 | > 57
Cc1noc(C)c1-c1nccc(N2CCOCC2)n1 | > 57
O=C(c1cc(C(F)(F)F)cc(C(F)(F)F)c1)N1CCC2(CCCN(c3ccccn3)C2)CC1 | > 57
C/C=C1\C(=O)C[C@@H]2[C@@H]3CCC4=CC(=O)CC[C@@]4(C)[C@H]3CC[C@@]12C | > 57
